Whole data set: some 1,100 compounds, median “Wnt reporter firefly/Renilla luciferase ratio relative to plate median” near 1.1, cut for the highest 2% near 1.6. Shown is part of a subset that was picked to be rich in the highest values.
Test system: HEK293T (UBE3A T485A transfected, BAR Wnt reporter)
Test: Wnt reporter firefly/Renilla luciferase ratio relative to plate median (fold (linear ratio)); higher = more Wnt/beta-catenin reporter activation
Details: 24 h
Outline: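 Using Fugene 6, HEK293T cells in white 384-well plates (4500 cells/well; DMEM, 10% FBS, 37°C, 5% CO2) were transfected with a BAR firefly luciferase Wnt reporter, TK-Renilla and an expression plasmid. After four hours, robots dosed the chemicals at 0.01–100 uM, and a Dual-Glo luciferase readout followed 24 h later. Per-plate median-centred firefly/Renilla ratios gave Wnt activity, while per-plate median-centred raw Renilla signals gave cell health. Four biological replicates were averaged.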

SMILES	Wnt reporter firefly/Renilla luciferase ratio (concentration: 0.01 uM)	Wnt reporter firefly/Renilla luciferase ratio (concentration: 0.1 uM)	Wnt reporter firefly/Renilla luciferase ratio (concentration: 1 uM)	Wnt reporter firefly/Renilla luciferase ratio (concentration: 10 uM)	Wnt reporter firefly/Renilla luciferase ratio (concentration: 100 uM)
Nc1cc(Cl)cc(C(=O)O)c1Cl [Chloramben]	–	1.14	1.12	1.34	1.49
COP(=O)(OC)SCn1c(=O)oc2cc(Cl)cnc21 [Azamethiphos]	0.825	1.28	0.979	0.625	0.373
COP(=O)(OC)OC=C(Cl)Cl [Dichlorvos]	1.2	1.67	1.4	1.34	1.21
CC(COc1ccc(Oc2ccccc2)cc1)Oc1ccccn1 (stereo not given) [Pyriproxyfen]	1.12	0.977	1.04	1.03	0.55
C=CC(=O)NCNC(=O)C=C [N,N'-Methylenebisacrylamide]	–	0.951	0.999	1.03	1.21
CO/N=C(/C1=NOCCO1)c1ccccc1Oc1ncnc(Oc2ccccc2Cl)c1F [Fluoxastrobin]	1.16	1.27	0.946	0.315	1.23
ClC1=C(Cl)C(Cl)(Cl)C(Cl)=C1Cl [Hexachlorocyclopentadiene]	–	1.24	0.958	1.02	0.638
CN(C)C(=O)Nc1cccc(C(F)(F)F)c1 [Fluometuron]	1.3	1.43	1.1	0.996	1.04
CCCCC(O)(Cn1cncn1)c1ccc(Cl)cc1Cl (stereo not given) [Hexaconazole]	0.917	0.897	1	0.919	0.397
CN(C)C(=O)Cl [Dimethylcarbamoyl chloride]	–	0.982	1.32	1.35	1.31
CC(C)=CC1C(C(=O)OCN2C(=O)C3=C(CCCC3)C2=O)C1(C)C (stereo not given) [Tetramethrin]	0.717	0.76	0.941	0.819	0.824
COc1nn(CSP(=S)(OC)OC)c(=O)s1 [Methidathion]	1.41	1.74	1.33	1.56	0.818
COC(=CC(N)=O)C(C)C(C=Cc1csc(-c2csc(C(C)C=CC=CC(C)C)n2)n1)OC (stereo not given) [Myxothiazol]	1.41	0.921	0.539	0.492	–
N#Cc1cc(Br)c(O)c(Br)c1 [Bromoxynil]	0.815	0.882	0.923	0.998	0.286
NC(=O)[O-].[NH4+] [Ammonium carbamate]	–	0.817	0.94	0.934	1.31
CCOP(=O)(OCC)Oc1nc(Cl)c(Cl)cc1Cl [Chlorpyrifos oxon]	0.967	0.876	1.02	0.861	0.591
Cc1cc(N=Nc2ccccc2C)ccc1N [2-Amino-5-azotoluene]	–	1.18	0.968	1.06	0.582
ClC1(Cl)C2(Cl)C3(Cl)C4(Cl)C(Cl)(Cl)C5(Cl)C3(Cl)C1(Cl)C5(Cl)C24Cl (stereo not given) [Mirex]	–	1.02	1.05	0.921	1.28
Cl[C@H]1[C@H](Cl)[C@@H](Cl)[C@H](Cl)[C@@H](Cl)[C@@H]1Cl [beta-Hexachlorocyclohexane]	–	1.05	0.913	1.12	1.03
CCOP(=S)(OCC)SCSCC [Phorate]	–	1.03	0.934	1.08	1.3
